In PubChem BioAssay (NCI):
Values joined by “and” are separate entries in the source; they are usually repeats but may differ in a detail not shown here. Identical values can stand only once. The panel holds about 83,000 compounds, 20% with a hit somewhere; the sample as a whole holds those more often.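 Compound tested at a single concentration for 48 hours in 96-well plates; a percent growth value below 10 was scored as active.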 Active and inactive are the calls of the source.

Experiments:
Assay in all cases: NCI-60 one-dose screen, 48 h (100 = growth as untreated, 0 = no growth, -100 = all killed)
Settings in all cases: 10 µM unless noted
[1] = system: SK-MEL-2 melanoma
[2] = system: EKVX NSCLC
[3] = system: SN12C renal
[4] = system: UO-31 renal
[5] = system: TK-10 renal
[6] = system: ACHN renal
[7] = system: CAKI-1 renal
[8] = system: CCRF-CEM leukemia
[9] = system: MOLT-4 leukemia
[10] = system: A498 renal

| SMILES | growth [1] | growth [2] | growth [3] | growth [4] | growth [5] | growth [6] | growth [7] | growth [8] | growth [9] | growth [10] |
| --- | --- | --- | --- | --- | --- | --- | --- | --- | --- | --- |
| O=C1C2=C(Nc3cc([N+](=O)[O-])ccc3N2)OC1c1c2ccccc2cc2ccccc12 (stereo not given) | 87.4% (inactive) | 43.6% (inactive) | 30.6% (inactive) | 28.3% (inactive) | 73.5% (inactive) | 51.4% (inactive) | 53.1% (inactive) | 9.72% (active) | 8.22% (active) |  |
| CCCCCCCCCCCCCCCCN(CC)CC | -79.9% (active) | -88.5% (active) | -83.5% (active) | -69.3% (active) | -89.4% (active) | -57.4% (active) | -81.9% (active) | -13.4% (active) | -71.2% (active) |  |
| CC1OC2CC(=O)OC2C2=C1C(=O)c1c(O)cccc1C2=O (stereo not given) | -61.2% (active) | -53.3% (active) | -94.9% (active) | -90.7% (active) |  | -97.4% (active) | -82.5% (active) | 0.534% (active) | -7.62% (active) |  |
| O=C(CC1(O)C(=O)Nc2c(Cl)ccc(Cl)c21)c1ccc(Cl)cc1Cl (stereo not given) | 98.9% (inactive) | 85.2% (inactive) | 104% (inactive) | 86.2% (inactive) |  | 107% (inactive) | 93.8% (inactive) | 112% (inactive) | 106% (inactive) | 79.7% (inactive) |
| Cc1cc(N)c2ccccc2[n+]1CCCCCCCCCC[n+]1c(C)cc(N)c2ccccc21 | -23.7% (active) and -19.9% (active) | 13.4% (inactive) and 1.53% (active) | 5.16% (active) and 5.31% (active) | 19.2% (inactive) and 65.3% (inactive) | 21.1% (inactive) and 35.1% (inactive) | 42.8% (inactive) | 30.9% (inactive) and 69.6% (inactive) | 6.34% (active) and 22% (inactive) | -43.9% (active) and 1.26% (active) |  |
| CC(=Nc1ccc(N(C)C)cc1)c1ccccc1 | 78.4% (inactive) | 58.6% (inactive) | 50.4% (inactive) | 55% (inactive) |  | 59.8% (inactive) | 79.8% (inactive) | 52.2% (inactive) | 66.7% (inactive) |  |
| C[n+]1c(/C=C/c2ccc([N+](=O)[O-])cc2)ccc2ccccc21 | 103% (inactive) | 62.8% (inactive) | 102% (inactive) | 63.3% (inactive) | 112% (inactive) | 116% (inactive) | 81.3% (inactive) | 112% (inactive) | 90.7% (inactive) |  |
| C=C(Cl)C(=NC(C)(C)C)Nc1ccccc1C | 139% (inactive) | 90.4% (inactive) | 83.5% (inactive) | 80.7% (inactive) |  | 91% (inactive) | 104% (inactive) | 98.1% (inactive) | 72.2% (inactive) | 105% (inactive) |
| COC(=O)Nc1nc2ccc(C(=O)c3ccccc3)cc2[nH]1 | 44.1% (inactive) and 45.4% (inactive) and -21.7% (active) | 60.4% (inactive) and 39% (inactive) and 21.6% (inactive) | 54.9% (inactive) and 28.7% (inactive) and 58.1% (inactive) | 48% (inactive) and 38.3% (inactive) and 25.3% (inactive) |  | 48.3% (inactive) and 54.2% (inactive) | 48.8% (inactive) and 27.1% (inactive) and 15% (inactive) | 15.7% (inactive) and -14.1% (active) and 1.15% (active) | 19.3% (inactive) and 7.52% (active) and 7.55% (active) | 13.9% (inactive) and 14.6% (inactive) and -12.2% (active) |
| Oc1ccc(/C=N/NC(=S)Nc2ccccc2)nc1 | 11.8% (inactive) | 32.6% (inactive) | 20.2% (inactive) | -2.11% (active) | 31.2% (inactive) | 12.3% (inactive) | 7.96% (active) | 6.28% (active) | -35.2% (active) |  |
| CCOc1ccc(-c2nc3ccc(-c4nc5ccc(N6CCN(C)CC6)cc5[nH]4)cc3[nH]2)cc1 | 4.1% (active) | -75.5% (active) | -91.4% (active) | 23.2% (inactive) | -84.9% (active) | -33.8% (active) | -43.8% (active) | 4.03% (active) | -60.5% (active) |  |
| CN(C)c1ccc(/C=N/N=C(\C#N)[S][Sn]([Cl])([c]2ccccc2)[c]2ccccc2)cc1 | 40.3% (inactive) | 44% (inactive) | 28.8% (inactive) | -0.649% (active) | -24.1% (active) | -51% (active) | 46.4% (inactive) | -20.2% (active) | 6.2% (active) |  |
| N[C@H](C(=O)O)[C@@H]1CC(Cl)=NO1 | 46.3% [20 µM] (inactive) | 23.6% [20 µM] (inactive) | 19.6% [20 µM] (inactive) | 34.8% [20 µM] (inactive) |  | 21.5% [20 µM] (inactive) | 18.3% [20 µM] (inactive) | 19% [20 µM] (inactive) | 23.5% [20 µM] (inactive) | 13.6% [20 µM] (inactive) |
